Assay [1] concerns Wnt5a (protein binding on small-molecule microarray). The assay can be described thus: small molecules binding Wnt5a protein – biophysical, small-molecule microarray, 635/667 nm fluorescence, primary screen (AID 1142).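 Also: fluorescence read at 667 nm with signal to noise per printed feature.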 The following applies: 635 nm fluorescence, higher = more signal.
The nature of assay [2]: ATP-based viability of Huh7 replicon cells – cell-based, CellTiter-Glo luminescence, basal, 48 h, cytotoxicity control for HCV replication inhibitor project, primary screen (AID 1143).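 Also: Huh7 hepatoma cells carrying a hepatitis C replication reporter with no stimulus; test concentration not given here.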 The following applies: higher = more signal, called active from +8 up or from −8 down. In general terms: In antiviral work, replicon cells carry a viral genome segment that copies itself.
Assay [3] can be described thus: Pseudomonas biofilm growth suppression – PAO1 strain, BacTiter-Glo luminescence, LB-PBS, primary screen (AID 1144). The following applies: P. aeruginosa PAO1 biofilm, 12 h, higher = more signal.
Assay [4] can be described thus: basal CRE-LacZ reporter activity in PC12 – cell-based, unstimulated, primary screen (AID 1145). The following applies: no forskolin, luminescence, 4.5 h, higher = more signal, called active from +8 up or from −8 down.
A short description of assay [5]: forskolin-driven CRE-LacZ activity in PC12 – cell-based, CRE-LacZ reporter, forskolin-stimulated, primary screen (AID 1146).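 Also: PC12 cells with 6xCRE LacZ reporter stimulated by forskolin 10 µM; beta-galactosidase reporter signal reflecting CREB driven transcription.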 The settings on record: luminescence, 4.5 h, higher = more signal, called active from +8 up or from −8 down.
For assay [6], the target named is Streptavidin (Streptomyces avidinii) (UniProt P22629). In words: compounds binding control protein streptavidin – biophysical, small-molecule microarray, 635/667 nm fluorescence, artefact control for SMM compound annotation, primary screen (AID 1147).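 Also: signal reflects streptavidin binding to arrayed compounds as a control protein.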 The settings on record: higher = more signal.
The nature of assay [7]: probe aInhba binding on compound microarray – biochemical, small-molecule microarray, 635/667 nm fluorescence, primary screen (AID 1148).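 Also: score merges 667nm spot fluorescence with signal-to-noise for antibody binding to printed compounds.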 The following applies: higher = more signal.
Assay [8] has as its target Torsin-1A (Homo sapiens) (UniProt O14656). In words: TOR1A wild-type binding on microarray – cell lysate, small-molecule microarray, lysate, 635/667 nm, primary screen (AID 1149). The following applies: COS7 hTOR1A-WT lysate, 635 nm fluorescence, higher = more signal.
The target is the same in assay [9]. In words: torsin A mutant lysate binding on microarrays – cell lysate, small-molecule microarray, COS7 lysate, 635/667 nm fluorescence, primary screen (AID 1150).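 Also: score pools 667 nm emission and signal to noise measuring lysate protein binding.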 The following applies: COS7 hTOR1A mutant lysate, 635 nm fluorescence, higher = more signal.
Assay [10] concerns Sonic hedgehog protein (Shh). The assay can be described thus: Sonic hedgehog microarray binding compounds – biochemical, small-molecule microarray, 635/667 nm fluorescence, primary screen (AID 1151).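 Also: Shh protein binding to compounds spotted on small-molecule microarray slides; score combines spot fluorescence intensity with signal-to-noise across triplicate slides.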 The settings on record: 635 nm fluorescence, higher = more signal.
Assay [11] can be described thus: optical density shifts of acrAB sulA E. coli – strain DRC41, OD650, 48 h, E. coli filamentation inducer project, primary screen (AID 1152).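 Also: E. coli MC1000 strain DRC41 lacking acrAB efflux pump and sulA.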 The following applies: higher = more signal, called active from +8 up or from −8 down.
Assay [12] is described as follows: probe aLefty1 binding on compound microarray – biochemical, small-molecule microarray, 635/667 nm fluorescence, primary screen (AID 1153).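 Also: score merges spot fluorescence with signal-to-noise ratio from the scanned slide images.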 The settings on record: higher = more signal.
The nature of assay [13]: plasmodial surface anion channel blockers, osmotic lysis – cell-based, P. falciparum Indochina, OD700, 1 h, primary screen (AID 1154). The settings on record: P. falciparum Indochina infected RBC osmotic lysis, higher = more signal, called active from +8 up or from −8 down.
The nature of assay [14]: plasmodial surface anion channel blockers, osmotic lysis – cell-based, P. falciparum Indochina, OD700, 2 h, primary screen (AID 1155).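 Also: lysis reports solute entry through the parasite surface anion channel PSAC.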 The settings on record: P. falciparum Indochina infected erythrocytes, higher = more signal, called active from +8 up or from −8 down.
A short description of assay [15]: changes in parasitized red cell lysis, either direction – P. falciparum Indochina, OD700, 3 h, PSAC antagonist project, primary screen (AID 1156). The settings on record: P. falciparum-infected erythrocytes, osmotic lysis, higher = more signal, called active from +8 up or from −8 down.
Assay [16] is described as follows: plasmodial surface anion channel blockers, osmotic lysis – cell-based, P. falciparum Indochina, OD700, 18 h, primary screen (AID 1157). The following applies: P. falciparum Indochina infected erythrocytes, osmotic lysis OD700, 18 h; higher = more signal, called active from +8 up or from −8 down.
Assay [17] in a line: S6 kinase pathway phospho-S6 level changes – cell-based, A549, cytoblot, luminescence, serum-stimulated, primary screen (AID 1158).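 Also: serum-stimulated A549 lung adenocarcinoma cells; signal is phosphorylated S6 detected by cytoblot immunostaining with HRP secondary.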 The following applies: 5 h, higher = more signal.
Assay [18] has as its target NADPH oxidase 2 (Homo sapiens) (UniProt P04839). In words: compounds shifting NOX2 Amplex Red fluorescence – cell-based, HEK293-NOX2, PMA-stimulated, NOX inhibitor project, primary screen (AID 1159). Also: test concentration not given here. The settings on record: 45 min, higher = more signal, called active from +8 up or from −8 down.
Assay [19] concerns the target NADPH oxidase 4 (Homo sapiens) (UniProt Q9NPH5). The assay can be described thus: compounds shifting NOX4 Amplex Red fluorescence – cell-based, HEK293-NOX4, tetracycline-induced, NOX inhibitor project, primary screen (AID 1160). The settings on record: HEK293-NOX4, Amplex Red H2O2 fluorescence, 45 min; higher = more signal, called active from +8 up or from −8 down.
For assay [20], the target named is NADPH oxidase 5 (Homo sapiens) (UniProt Q96PH1). The assay can be described thus: compounds shifting NOX5 Amplex Red fluorescence – cell-based, HEK293-NOX5, NOX inhibitor project, primary screen (AID 1161). The settings on record: HEK293-NOX5, ionomycin, 45 min, higher = more signal.

Molecules are shown by their SMILES. Activity calls are given as the source filed them. Unless noted, no rule for the calls is given here.

Torsin-1A (Homo sapiens), sequence (O14656 whole entry, looked up): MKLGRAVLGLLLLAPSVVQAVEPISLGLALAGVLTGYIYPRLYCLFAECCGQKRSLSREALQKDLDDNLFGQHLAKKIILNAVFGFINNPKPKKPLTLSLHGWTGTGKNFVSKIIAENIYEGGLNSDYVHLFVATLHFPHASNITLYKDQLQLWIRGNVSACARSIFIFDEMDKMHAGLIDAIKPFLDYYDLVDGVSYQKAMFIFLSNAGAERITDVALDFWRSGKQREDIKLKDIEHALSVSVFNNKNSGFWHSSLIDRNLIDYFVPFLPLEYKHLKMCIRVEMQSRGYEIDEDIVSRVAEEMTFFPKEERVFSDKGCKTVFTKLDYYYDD
Streptavidin (Streptomyces avidinii), sequence (P22629 whole entry, looked up): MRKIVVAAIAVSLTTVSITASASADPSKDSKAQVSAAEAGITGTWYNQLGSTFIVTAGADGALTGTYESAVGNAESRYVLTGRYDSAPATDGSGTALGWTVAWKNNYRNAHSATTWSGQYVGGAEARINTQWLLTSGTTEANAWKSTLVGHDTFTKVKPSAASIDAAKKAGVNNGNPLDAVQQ
NADPH oxidase 4 (Homo sapiens), sequence (Q9NPH5 whole entry, looked up): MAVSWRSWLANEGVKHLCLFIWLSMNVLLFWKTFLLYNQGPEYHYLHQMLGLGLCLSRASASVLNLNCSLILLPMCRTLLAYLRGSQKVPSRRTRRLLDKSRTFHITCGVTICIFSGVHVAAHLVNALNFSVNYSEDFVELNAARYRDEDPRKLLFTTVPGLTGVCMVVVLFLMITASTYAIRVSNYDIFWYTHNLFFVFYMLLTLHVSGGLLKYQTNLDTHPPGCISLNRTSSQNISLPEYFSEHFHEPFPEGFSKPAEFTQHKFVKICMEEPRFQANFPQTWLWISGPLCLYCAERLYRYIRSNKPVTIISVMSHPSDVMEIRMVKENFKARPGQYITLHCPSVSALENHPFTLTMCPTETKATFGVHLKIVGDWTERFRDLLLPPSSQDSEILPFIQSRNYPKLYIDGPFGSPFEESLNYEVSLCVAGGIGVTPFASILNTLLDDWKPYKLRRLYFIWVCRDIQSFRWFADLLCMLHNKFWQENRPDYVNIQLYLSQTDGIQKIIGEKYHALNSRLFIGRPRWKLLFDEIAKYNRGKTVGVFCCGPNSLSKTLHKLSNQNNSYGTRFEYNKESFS
NADPH oxidase 2 (Homo sapiens), sequence (P04839 whole entry, looked up): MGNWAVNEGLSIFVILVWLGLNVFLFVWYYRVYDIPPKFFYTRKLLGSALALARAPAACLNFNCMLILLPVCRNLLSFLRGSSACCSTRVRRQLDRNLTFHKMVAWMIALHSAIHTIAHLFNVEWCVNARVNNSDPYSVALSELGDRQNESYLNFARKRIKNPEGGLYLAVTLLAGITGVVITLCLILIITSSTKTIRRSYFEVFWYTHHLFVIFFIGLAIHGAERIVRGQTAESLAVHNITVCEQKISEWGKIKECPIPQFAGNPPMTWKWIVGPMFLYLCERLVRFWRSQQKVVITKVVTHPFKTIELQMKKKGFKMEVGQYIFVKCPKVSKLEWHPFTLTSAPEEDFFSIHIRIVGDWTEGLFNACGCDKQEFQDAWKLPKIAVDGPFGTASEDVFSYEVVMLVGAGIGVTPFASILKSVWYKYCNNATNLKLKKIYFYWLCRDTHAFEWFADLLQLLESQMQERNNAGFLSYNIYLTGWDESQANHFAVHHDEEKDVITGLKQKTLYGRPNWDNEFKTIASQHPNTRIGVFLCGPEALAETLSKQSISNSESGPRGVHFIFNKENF
NADPH oxidase 5 (Homo sapiens), sequence (Q96PH1 whole entry, looked up): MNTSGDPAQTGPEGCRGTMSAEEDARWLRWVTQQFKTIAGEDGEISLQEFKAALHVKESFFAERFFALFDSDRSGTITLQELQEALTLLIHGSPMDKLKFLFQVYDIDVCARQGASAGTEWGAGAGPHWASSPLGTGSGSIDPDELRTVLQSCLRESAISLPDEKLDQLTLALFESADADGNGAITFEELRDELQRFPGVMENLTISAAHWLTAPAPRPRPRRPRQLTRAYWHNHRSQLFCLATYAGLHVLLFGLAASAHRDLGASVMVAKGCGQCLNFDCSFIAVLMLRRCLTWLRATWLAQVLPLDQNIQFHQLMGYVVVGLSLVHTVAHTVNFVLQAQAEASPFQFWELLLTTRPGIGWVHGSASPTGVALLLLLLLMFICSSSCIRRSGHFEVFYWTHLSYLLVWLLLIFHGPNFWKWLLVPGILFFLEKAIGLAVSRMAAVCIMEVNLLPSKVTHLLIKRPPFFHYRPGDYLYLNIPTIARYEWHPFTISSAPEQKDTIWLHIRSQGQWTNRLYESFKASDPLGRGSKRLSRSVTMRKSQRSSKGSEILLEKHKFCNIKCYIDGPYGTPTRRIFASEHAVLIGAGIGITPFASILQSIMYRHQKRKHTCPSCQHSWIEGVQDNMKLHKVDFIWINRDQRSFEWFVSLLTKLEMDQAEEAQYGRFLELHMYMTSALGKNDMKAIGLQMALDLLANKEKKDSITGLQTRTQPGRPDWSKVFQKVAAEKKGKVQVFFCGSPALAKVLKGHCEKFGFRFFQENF

In the case of `[N-]=[N+]=NCc1ccccc1C[C@]1(C(=O)N2CCCCC2)N=C(c2ccc(OCCCO)cc2)O[C@H]1c1ccccc1`, the composite z-score is 0.601 in [1]; 0.483 in [6]; -0.0471 in [7]; 0.81 with Torsin-1A (Homo sapiens) [8]; 0.139 with Torsin-1A (Homo sapiens) [9]; -0.655 in assay [10]. In assay [12], this molecule came in with a composite z-score of 0.118. For the same molecule, the z-score in assay [2] is -5.06 (inactive); in [3], -0.307 (inactive); in assay [4] it was -0.0017 (inactive); in assay [5], -0.964 (inactive); in assay [11], 0.74 (inactive); in assay [13], 20.4 (active). In addition, the z-score is 5.49 (inactive) in [14]; 3.48 (inactive) in assay [15]; 2.04 (inactive) in assay [16]; 1.38 in assay [17]; -1.16 (inactive) in [18]; -0.0602 (inactive) in assay [19]. For the same molecule, the z-score in [20] is -0.924.
As for `CC(=O)c1ccc(C(O)C2C=CC3C(=O)N(C)C(=O)C3N2NC(=O)OC(C)(C)C)cc1` (stereo not given), the composite z-score in assay [1] was 0.468; in assay [6], 1.83; in assay [7] it was 0.182; in the assay with Torsin-1A (Homo sapiens) [8] it was -0.0551; with Torsin-1A (Homo sapiens) [9], 0.548; in assay [10], -0.0538. For the same molecule, the composite z-score in [12] is 0.186. Also, the z-score in [2] is 0.847 (inactive); in assay [3], 0.626 (inactive); in [4], 0.246 (inactive); in [5], 1.51 (inactive); in assay [11], -1.33 (inactive); in assay [13] it was 1.24 (inactive). For the same molecule, the z-score in assay [14] was 0.957 (inactive); in [15], 0.0395 (inactive); in assay [16], 0.95 (inactive); in assay [17], -1.51; in [18] it was -0.455 (inactive); in [19], -1.57 (inactive). Moreover, in assay [20], the z-score was -1.01.
Take `CO[C@H]1O[C@H](CO)[C@@H](OC(=O)Nc2ccc(C(F)(F)F)cc2)[C@H](OC(=O)Nc2ccccc2-c2ccccc2)[C@@H]1OC(=O)Nc1ccccc1-c1ccccc1`: the composite z-score in [1] is 0.229; in assay [6], 1.02; in assay [7], 0.228; with Torsin-1A (Homo sapiens) [8], 0.363; with Torsin-1A (Homo sapiens) [9], 0.979; in [10], 1.34. In assay [12], this molecule registered a composite z-score of 0.534. For the same molecule, the z-score is -4.02 (inactive) in assay [2]; 0.821 (inactive) in [3]; 0.148 (inactive) in assay [4]; 0.892 (inactive) in [5]; 0.0065 (inactive) in [11]; 4.11 (inactive) in assay [13]. For the same molecule, the z-score was 1.04 (inactive) in assay [14]; 0.14 (inactive) in assay [15]; 0.817 (inactive) in assay [16]; 0.672 in [17]; -0.803 (inactive) in assay [18]; -0.549 (inactive) in assay [19]. In assay [20], the z-score was -1.23.
For the molecule `CCCCCCCCCCC(O)C1C=CC2C(=O)N(C)C(=O)C2N1N1CCCCC1` (stereo not given), the composite z-score in assay [1] was -0.542; in assay [6], -0.862; in assay [7], -0.0762; with Torsin-1A (Homo sapiens) [8] it was -0.0728; with Torsin-1A (Homo sapiens) [9], 0.522; in [10], -1.89. Further, the composite z-score in assay [12] was 0.532. The z-score is -0.6 (inactive) in assay [2]; 0.816 (inactive) in assay [3]; 0.0569 (inactive) in [4]; 1.39 (inactive) in assay [5]; -1.83 (inactive) in assay [11]; 9.71 (active) in [13]. Moreover, the z-score was 2.41 (inactive) in assay [14]; 2.12 (inactive) in assay [15]; 2.2 (inactive) in [16]; -1.58 in assay [17]; 1.18 (inactive) in [18]; -1.94 (inactive) in assay [19]. Moreover, in assay [20], the z-score is 2.16.

The values above are taken from PubChem BioAssay.
